According to PubChem BioAssay (Tox21):
Inconclusive results are not listed. Active and inactive are the calls of the source. Calls follow the shape of the dose curve; as a rule, active = well fitted cell-killing curve with a large enough effect in the repeat runs; inconclusive = weak or mixed curves, or effect the other way; inactive = flat fitted curve, though single readings scatter.

assay: qHTS assay to identify small molecule antagonists of the estrogen related receptor signaling pathway with the pleiotropic PPARgamma coactivator (PGC) cell viability counter screen (AID 1224822); conditions: ERR/PGC reporter cell line viability counter screen; series mostly up to 46.1 µM
Description: National Center for Advancing Translational Sciences [NCATS]
NIH Chemical Genomics Center [NCGC]
U.S. Environmental Protection Agency [EPA]
National Institutes of Environmental Health Sciences [NIEHS]
National Toxicology Program [NTP]
U.S. Food and Drug Administration [FDA]
Estrogen related receptors (ERRs), the first orphan nuclear receptors discovered, play an important role in the control of cellular energy metabolism. ERRs are required for high-energy production in response to the environmental challenges. The pleiotropic PPARgamma coactivator (PGC) is a major partner of ERR and a key regulator in energy homeostasis. Together they have been implicated in the etiology of metabolic disorders such as Type 2 diabetes and metabolic syndrome. ERR-alpha was also identified as an adverse marker for breast cancer progression; ERR-alpha-positive tumors have a poor prognosis. To screen and to identify environmental compounds that perturb the ERR and PGC/ERR signaling pathways could provide valuable information for potential therapeutic or preventive measures in the treatment of metabolic disease. To differentiate true PGC/ERR antagonists or agonist from cytotoxic substances, the assay is multiplexed with cell viability assay.
Tox21 Assay Protocol Summary:
The PGC/ERR cells were dispensed at 2,000 cells/5 ul/well in 1536-well white plates using a Multidrop dispenser. After the assay plates were incubated at a 37 C/5% CO2 incubator for 6 hours, 23 nL of compounds dissolved in DMSO, positive and negative controls or DMSO only was transferred to the assay plate by a pin tool. The plates were incubated at 37 C for 17.5 hours. 1 ul/well of CellTiter-Fluor reagent was added into the assay plates using a Flying Reagent Dispenser. After 30 min incubation at 37 C/5% CO2, the fluorescence intensity in the plates was measured using a ViewLux plate reader.

Question: With `Cc1ccc(S(=O)(=O)NC(=O)NN2CCCCCC2)cc1` as the molecule, how does the outcome read?
Answer: inactive

Question: For `Cc1ccccc1C(OCCN(C)C)c1ccccc1` (configuration not stated), which outcome is on record?
Answer: inactive

Question: For `Cn1c(=O)c2[nH]cnc2n(C)c1=O`, which outcome is on record?
Answer: inactive

Question: For `O=C(C1CCCCC1)N1CC(=O)N2CCc3ccccc3C2C1` (configuration not stated), which outcome is on record?
Answer: inactive

Question: For `COc1ccc2[nH]cc(CCNC(C)=O)c2c1`, which outcome is on record?
Answer: inactive

Question: With `Nc1ccn([C@H]2CC[C@@H](CO)O2)c(=O)n1` as the molecule, how does the outcome read?
Answer: inactive

Question: Which outcome does the source give for `O=C(O)CCCCCCCC(=O)O` here?
Answer: inactive

Question: Which outcome does the source give for `CCCNC(=O)NS(=O)(=O)c1ccc(Cl)cc1` here?
Answer: inactive

Question: Which outcome does the source give for `NC(N)=NC(=O)c1nc(Cl)c(N)nc1N` here?
Answer: inactive

Question: With `CC(C)(Oc1ccc(C2CC2(Cl)Cl)cc1)C(=O)O` (configuration not stated) as the molecule, how does the outcome read?
Answer: inactive

Question: With `CC(=O)Nc1nnc(S(N)(=O)=O)s1` as the molecule, how does the outcome read?
Answer: inactive

Question: With `Oc1ccc(/C=C/c2cc(O)cc(O)c2)cc1` as the molecule, how does the outcome read?
Answer: inactive

Question: With `CCCC(CCC)C(=O)O` as the molecule, how does the outcome read?
Answer: inactive

Question: For `CCCCC1C(=O)N(c2ccccc2)N(c2ccccc2)C1=O`, which outcome is on record?
Answer: inactive

Question: For `CCC1(c2ccccc2)C(=O)NCNC1=O`, which outcome is on record?
Answer: inactive

Question: For `NC(=O)c1cnccn1`, which outcome is on record?
Answer: inactive

Question: Which outcome does the source give for `CNC[C@H](O)c1cccc(O)c1` here?
Answer: inactive
